From PubChem BioAssay (NCI) come the findings set out here.

Among the test systems are OVCAR-8 ovarian; OVCAR-5 ovarian; OVCAR-4 ovarian; SK-OV-3 ovarian; IGROV1 ovarian; OVCAR-3 ovarian; HS 578T breast; T-47D breast; NCI/ADR-RES ovarian.
Experiment in all cases: NCI-60 one-dose screen, 48 h (100 = growth as untreated, 0 = no growth, -100 = all killed)
What all share (settings): 10 µM

The panel holds about 83,000 compounds, 20% with a hit somewhere; the sample as a whole holds those more often.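 How to read the values: 0–100, growth inhibition (40 = 60% inhibited); 0, no net growth; -100 to 0, cell death (-40 = 40% of starting cells died; -100 = all dead).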 Unmarked numbers belong to inactive results. Calls of active or inactive are those of the source. Rule for the calls: active = growth percent below 10; inactive = the rest.

On to `O=c1[nH]c2ccc(Cl)cc2c2ccccc12`, for which the growth is 77.5% in the experiment with OVCAR-8 ovarian; 84.2% in the experiment on OVCAR-5 ovarian; -3.77% (active) in the experiment with OVCAR-4 ovarian; 39.4% in the experiment on SK-OV-3 ovarian; 29.5% in the experiment on IGROV1 ovarian; 87% in the experiment with OVCAR-3 ovarian. Moreover, the growth in the experiment on HS 578T breast is 75.1%; with T-47D breast, 10.4%.

With `CCN(CC)CCNc1ccc(CO)c2oc3cc(Cl)ccc3c(=O)c12`, the growth in the experiment on OVCAR-8 ovarian is 59.4%; in the experiment with OVCAR-5 ovarian, 104%; in the experiment with OVCAR-4 ovarian, 78.7%; in the experiment on SK-OV-3 ovarian, 92.9%; with OVCAR-3 ovarian, 91.8%; in the experiment with HS 578T breast it was 99%. Also, the growth was 74.2% with NCI/ADR-RES ovarian and 117% with T-47D breast.

On to `O=C1/C(=C\c2ccc(F)cc2)CN(C(=O)c2ccc([N+](=O)[O-])cc2)C/C1=C\c1ccc(F)cc1`, for which the growth was 19.5% in the experiment on OVCAR-8 ovarian; 77.1% in the experiment with OVCAR-5 ovarian; 50.5% in the experiment on OVCAR-4 ovarian; 50.8% in the experiment with SK-OV-3 ovarian; 33.9% in the experiment on IGROV1 ovarian; 10.3% in the experiment with OVCAR-3 ovarian. The growth was -9.57% (active) in the experiment on HS 578T breast, 24.3% in the experiment with NCI/ADR-RES ovarian and 64.5% in the experiment with T-47D breast.

In the case of `ClCCOCCn1cnc2c(Cl)nc(Cl)nc21`, the growth in the experiment on OVCAR-8 ovarian was 62.7%; in the experiment on OVCAR-5 ovarian, 102%; with SK-OV-3 ovarian, 97.4%; in the experiment on IGROV1 ovarian, 59%; with OVCAR-3 ovarian, 58.8%; with HS 578T breast, 12.4%. The growth with NCI/ADR-RES ovarian is 101%; in the experiment with T-47D breast it was 80.9%.

As for `COc1ccc(-c2cc(-c3cccc(NS(C)(=O)=O)c3)nc(N)c2C#N)cc1`, the growth is 37.6% in the experiment on OVCAR-8 ovarian; 53.8% in the experiment on OVCAR-5 ovarian; 51.3% in the experiment with OVCAR-4 ovarian; 20.3% in the experiment on SK-OV-3 ovarian; 73.4% in the experiment on IGROV1 ovarian; -48.4% (active) in the experiment on OVCAR-3 ovarian. The growth in the experiment with HS 578T breast is -14.3% (active); in the experiment on T-47D breast it was 57.5%.

Turning to `Cc1ccc(-c2nc(/C=C3/C(=O)N(C)c4ccc(F)cc43)c3ccccn23)cc1`, the growth is 99.3% with OVCAR-8 ovarian; 106% with OVCAR-5 ovarian; 114% in the experiment on OVCAR-4 ovarian; 105% in the experiment with SK-OV-3 ovarian; 112% in the experiment with OVCAR-3 ovarian; 107% in the experiment on HS 578T breast. The values for the growth with NCI/ADR-RES ovarian and in the experiment on T-47D breast were 105% and 109%, respectively.

Turning to `CC1(C)CCC(=NNC(N)=S)CC1`, the growth is 100% with OVCAR-8 ovarian; 109% with OVCAR-5 ovarian; 117% in the experiment on SK-OV-3 ovarian; 116% in the experiment on IGROV1 ovarian; 112% with OVCAR-3 ovarian; 103% in the experiment on HS 578T breast. Moreover, the results for the growth with NCI/ADR-RES ovarian and in the experiment with T-47D breast were 105% and 95.2%, respectively.

Consider `CC(C)=NNc1ncnc2c1ncn2C1OC(CO)C(O)C1O` (stereo not drawn), for which the growth in the experiment on OVCAR-8 ovarian was 25.7%; in the experiment on OVCAR-4 ovarian, 26.4%; with SK-OV-3 ovarian, 4.34% (active); in the experiment with IGROV1 ovarian, 64.5%; in the experiment with OVCAR-3 ovarian, 3.84% (active); in the experiment with HS 578T breast it was -2.14% (active). Further, the growth with T-47D breast was 19.2%.

`Cc1cc(O)c(C(C)(C)C)cc1Sc1cc(C(C)(C)C)c(O)cc1C`: the growth is 73.6% in the experiment with OVCAR-8 ovarian; 90.4% in the experiment on OVCAR-5 ovarian; 28.3% in the experiment with OVCAR-4 ovarian; 65.3% in the experiment with SK-OV-3 ovarian; 39.1% in the experiment on IGROV1 ovarian; 29.3% in the experiment with OVCAR-3 ovarian. The results for the growth in the experiment with NCI/ADR-RES ovarian and in the experiment with T-47D breast were 30.7% and 18.6%, respectively.

Take `COc1cc(Cc2cc(-c3ccc(Cl)cc3)n[nH]c2=O)ccc1O`: the growth is 92.6% in the experiment on OVCAR-8 ovarian; 115% in the experiment on OVCAR-5 ovarian; 98.6% with SK-OV-3 ovarian; 112% in the experiment with IGROV1 ovarian; 96.1% with OVCAR-3 ovarian; 73.2% in the experiment on HS 578T breast. In addition, the growth is 126% in the experiment with NCI/ADR-RES ovarian and 91% in the experiment with T-47D breast.

In the case of `O=C1/C(=C/c2ccc(Cl)cc2)SC(=Nc2ccc(Cl)cc2)N1Cc1nc2ccccc2[nH]1`, the growth in the experiment on OVCAR-8 ovarian is 66.9%; in the experiment on OVCAR-5 ovarian, 107%; in the experiment with SK-OV-3 ovarian, 97.6%; in the experiment with IGROV1 ovarian, 64.8%; with OVCAR-3 ovarian, 81.6%; with HS 578T breast, 114%. In addition, the growth in the experiment with T-47D breast is 78.1%.

As to `N#CC1=C(Nc2ccccc2Cl)SC(c2ccccc2O)NC1=O` (stereo not drawn), the growth in the experiment with OVCAR-8 ovarian is 111%; in the experiment on OVCAR-5 ovarian, 105%; with OVCAR-4 ovarian it was 111%; with SK-OV-3 ovarian, 116%; in the experiment with IGROV1 ovarian, 102%; in the experiment with OVCAR-3 ovarian, 127%. The growth with HS 578T breast is 116%; with NCI/ADR-RES ovarian it was 110%; in the experiment with T-47D breast it was 111%.

For `C[N+](C)(C)c1ncnc2nc[nH]c12`, the growth in the experiment with OVCAR-8 ovarian was 102%; with OVCAR-5 ovarian, 80.3%; in the experiment on OVCAR-4 ovarian it was 103%; in the experiment on SK-OV-3 ovarian it was 97.3%; in the experiment with OVCAR-3 ovarian it was 112%; in the experiment with HS 578T breast, 101%. Moreover, the growth is 94.1% in the experiment with NCI/ADR-RES ovarian and 91.7% with T-47D breast.

Regarding `CCOC(=O)C(NC(=O)C(Cl)Cl)C(O)c1ccccc1` (stereo not drawn), the growth in the experiment with OVCAR-8 ovarian is 102%; in the experiment on OVCAR-5 ovarian it was 102%; in the experiment with OVCAR-4 ovarian, 110%; with SK-OV-3 ovarian, 116%; in the experiment with IGROV1 ovarian, 77.7%; in the experiment on OVCAR-3 ovarian it was 109%. The growth with HS 578T breast is 120%; in the experiment with NCI/ADR-RES ovarian, 108%; in the experiment on T-47D breast it was 107%.
